The values below come from PubChem BioAssay (NCI).

The panel holds about 79,000 compounds, 15% with a hit somewhere; the sample as a whole holds those more often. Values without a mark were called inactive. Active and inactive are the calls of the source. Cut-off read from the data, not from the text of the source: active = growth inhibition above about 70%; inactive = the rest.

Test [1] can be described thus: NCI Yeast Anticancer Drug Screen. Data for the rad50 strain (AID 155).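 Note: 0% = growth of vehicle-only cultures of the same strain.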 To be noted: S. cerevisiae rad50 strain growth inhibition, active compounds read high. In short, it runs like this:
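Genetically altered yeast (DNA repair pathway); compound treatment; growth inhibition vs vehicle ctrl.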

Test [2] in a line: NCI Yeast Anticancer Drug Screen. Data for the mec2-1 strain (AID 157). The conditions noted are these: S. cerevisiae mec2-1 strain, active compounds read high. In a few lines:
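Test agents were screened against the mec2-1 yeast strain, with defined DNA repair or cell cycle alteration. Growth was scored as inhibition against vehicle-only controls.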

Test [3] can be described thus: NCI Yeast Anticancer Drug Screen. Data for the sgs1 mgt1 strain (AID 161).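 Note: 0% = growth of cultures given vehicle only.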 The conditions noted are these: S. cerevisiae sgs1 mgt1 strain, active compounds read high. In short, it runs like this:
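Test agents were incubated with a DNA-repair-mutant yeast strain. Growth was then read and compared against vehicle-treated controls.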

Test [4] in a line: NCI Yeast Anticancer Drug Screen. Data for the cln2 rad14 strain (AID 165).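 Note: 0% = growth equal to vehicle treated cultures.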 To be noted: S. cerevisiae cln2 rad14 strain, active compounds read high. In short, it runs like this:
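Growth of compound-exposed yeast (cln2 rad14 genotype) measured and expressed as inhibition relative to vehicle.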

Test [5] is described as follows: NCI Yeast Anticancer Drug Screen. Data for the bub3 strain (AID 167). To be noted: S. cerevisiae bub3 mutant strain, active compounds read high. In short, it runs like this:
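Yeast carrying a defined mutation is treated with each compound, and growth is compared with that of vehicle-exposed cells to give inhibition.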

Test [6] can be described thus: NCI Yeast Anticancer Drug Screen. Data for the mlh1 rad18 strain (AID 175). The conditions noted are these: S. cerevisiae mlh1 rad18 strain growth inhibition, active compounds read high. In short, it runs like this:
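In this whole-cell yeast screen, a strain with altered DNA damage repair is challenged with compound, and its growth is measured against matched vehicle-treated controls.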

Setting [7] is: at 5.0 µM (retest, dose inferred, filed as 0.5).
[8] abbreviates: at 50.0 µM (retest, dose inferred, filed as 5.0).

As for `COc1ccc(CN2CCCN(Cc3ccc(OC)cc3OC)C2c2cccc([N+](=O)[O-])c2O)c(OC)c1`, the growth inhibition in test [1] (setting [7]) was 16%; in test [1] (setting [8]), 61%; in test [1] (at 50.0 µM), 70.8% (active); in test [2] (setting [7]) it was 11%; in test [2] (setting [8]), 29%; in test [2] (at 50.0 µM), 29.8%. Besides, the growth inhibition in test [3] (setting [7]) is 8%; in test [3] (setting [8]), 20%; in test [3] (at 50.0 µM), 77.5% (active); in test [4] (setting [7]), 5%; in test [4] (setting [8]), 27%; in test [4] (at 50.0 µM), 54.1%. In addition, the growth inhibition in test [5] (setting [7]) was -5%; in test [5] (setting [8]), 31%; in test [5] (at 50.0 µM), 7.65%; in test [6] (setting [7]) it was 16%; in test [6] (setting [8]) it was 70% (active); in test [6] (at 50.0 µM), 51.4%.
As for `O=C(c1ccccc1)C1N=NCC1c1ccc([N+](=O)[O-])cc1` (configuration not stated), the growth inhibition in test [1] (setting [7]) is 2%; in test [1] (setting [8]) it was -21%; in test [1] (at 50.0 µM), -3.65%; in test [2] (setting [7]), 11%; in test [2] (setting [8]), 9%; in test [2] (at 50.0 µM) it was 10.1%. The growth inhibition in test [3] (setting [7]) was 1%; in test [3] (setting [8]), 47%; in test [3] (at 50.0 µM), 18.2%; in test [4] (setting [7]), 5%; in test [4] (setting [8]), -4%; in test [4] (at 50.0 µM) it was -4.4%. The growth inhibition in test [5] (setting [7]) is -5%; in test [5] (setting [8]) it was 5%; in test [5] (at 50.0 µM), 84.2% (active); in test [6] (setting [7]), 0%; in test [6] (setting [8]) it was -4%; in test [6] (at 50.0 µM), 40.6%.
Take `O=C(Nc1cc(Cl)cc(Cl)c1)C(F)(F)F`: the growth inhibition in test [1] (setting [7]) is 27%; in test [1] (setting [8]), 98% (active); in test [1] (at 50.0 µM), 83.9% (active); in test [2] (setting [7]), 34%; in test [2] (setting [8]), 100% (active); in test [2] (at 50.0 µM), 87.5% (active). Also, the growth inhibition in test [3] (setting [7]) is 37%; in test [3] (setting [8]), 99% (active); in test [3] (at 50.0 µM) it was 96.4% (active); in test [4] (setting [7]), 9%; in test [4] (setting [8]), 99% (active); in test [4] (at 50.0 µM), 92.4% (active). Also, the growth inhibition in test [5] (setting [7]) is 96% (active); in test [5] (setting [8]) it was 99% (active); in test [5] (at 50.0 µM), 85% (active); in test [6] (setting [7]) it was 59%; in test [6] (setting [8]), 99% (active); in test [6] (at 50.0 µM), 97.4% (active).
With `Cc1ccc(NCCNCCO)c2c(=O)c3ccccc3sc12`, the growth inhibition in test [1] (setting [7]) was 27%; in test [1] (setting [8]), 99% (active); in test [1] (at 50.0 µM), 99.5% (active); in test [2] (setting [7]), 9%; in test [2] (setting [8]) it was 100% (active); in test [2] (at 50.0 µM), 99.6% (active). Further, the growth inhibition in test [3] (setting [7]) is 9%; in test [3] (setting [8]) it was 100% (active); in test [3] (at 50.0 µM) it was 99.2% (active); in test [4] (setting [7]), 8%; in test [4] (setting [8]), 99% (active); in test [4] (at 50.0 µM), 99.4% (active). For the same molecule, the growth inhibition in test [5] (setting [7]) was 11%; in test [5] (setting [8]), 99% (active); in test [5] (at 50.0 µM), 99.5% (active); in test [6] (setting [7]), 25%; in test [6] (setting [8]), 99% (active); in test [6] (at 50.0 µM), 99.5% (active).
On to `Cc1ccc2nn(-c3ccc(O)cc3)nc2c1`, for which the growth inhibition is 11% in test [1] (setting [7]); 45% in test [1] (setting [8]); 50.3% in test [1] (at 50.0 µM); 16% in test [2] (setting [7]); 42% in test [2] (setting [8]); 22.6% in test [2] (at 50.0 µM). The growth inhibition was 7% in test [3] (setting [7]); 38% in test [3] (setting [8]); 27% in test [3] (at 50.0 µM); 6% in test [4] (setting [7]); 39% in test [4] (setting [8]); 29.3% in test [4] (at 50.0 µM). Besides, the growth inhibition in test [5] (setting [7]) is 28%; in test [5] (setting [8]), 69%; in test [5] (at 50.0 µM), 74.5% (active); in test [6] (setting [7]), 12%; in test [6] (setting [8]) it was 50%; in test [6] (at 50.0 µM) it was 74.2% (active).
Take `COC(=O)c1ccc(SCCC(=O)CCl)cc1`: the growth inhibition in test [1] (setting [7]) is 23%; in test [1] (setting [8]), 99% (active); in test [1] (at 50.0 µM), 99.3% (active); in test [2] (setting [7]), 25%; in test [2] (setting [8]) it was 99% (active); in test [2] (at 50.0 µM), 99.2% (active). In addition, the growth inhibition in test [3] (setting [7]) is 24%; in test [3] (setting [8]), 99% (active); in test [3] (at 50.0 µM), 99% (active); in test [4] (setting [7]), 14%; in test [4] (setting [8]) it was 99% (active); in test [4] (at 50.0 µM), 98.7% (active). Also, the growth inhibition in test [5] (setting [7]) is 38%; in test [5] (setting [8]), 99% (active); in test [5] (at 50.0 µM), 99.4% (active); in test [6] (setting [7]), 27%; in test [6] (setting [8]) it was 99% (active); in test [6] (at 50.0 µM) it was 99% (active).
In the case of `N/C(=N\OC(=O)Nc1ccccc1)c1ccccc1`, the growth inhibition in test [1] (setting [7]) is 7%; in test [1] (setting [8]), 51%; in test [1] (at 50.0 µM) it was 42.1%; in test [2] (setting [7]) it was 8%; in test [2] (setting [8]), 40%; in test [2] (at 50.0 µM), 33%. Moreover, the growth inhibition was 13% in test [3] (setting [7]); 70% (active) in test [3] (setting [8]); 68% in test [3] (at 50.0 µM); 2% in test [4] (setting [7]); 38% in test [4] (setting [8]); 32.2% in test [4] (at 50.0 µM). Also, the growth inhibition in test [5] (setting [7]) was -3%; in test [5] (setting [8]), 24%; in test [5] (at 50.0 µM) it was 11.7%; in test [6] (setting [7]) it was 4%; in test [6] (setting [8]) it was 76% (active); in test [6] (at 50.0 µM), 58.6%.
As to `N=Nc1c(OC(=O)Nc2ccccc2)[nH]c2ccccc12`, the growth inhibition was -3% in test [1] (setting [7]); 67% in test [1] (setting [8]); 8.65% in test [1] (at 50.0 µM); 20% in test [2] (setting [7]); 63% in test [2] (setting [8]); -6.3% in test [2] (at 50.0 µM). The growth inhibition is -1% in test [3] (setting [7]); 69% in test [3] (setting [8]); 13.8% in test [3] (at 50.0 µM); 9% in test [4] (setting [7]); 40% in test [4] (setting [8]); 63.9% in test [4] (at 50.0 µM). Besides, the growth inhibition in test [5] (setting [7]) is 1%; in test [5] (setting [8]) it was 84% (active); in test [5] (at 50.0 µM), 31.9%; in test [6] (setting [7]), -3%; in test [6] (setting [8]) it was 85% (active); in test [6] (at 50.0 µM), 71.5% (active).
In the case of `BrCc1ccc2ccc3ccc(CBr)nc3c2n1`, the growth inhibition was 2% in test [1] (setting [7]); 83% (active) in test [1] (setting [8]); 69.7% in test [1] (at 50.0 µM); 11% in test [2] (setting [7]); 91% (active) in test [2] (setting [8]); 43.5% in test [2] (at 50.0 µM). For the same molecule, the growth inhibition in test [3] (setting [7]) is 11%; in test [3] (setting [8]), 95% (active); in test [3] (at 50.0 µM), 63.9%; in test [4] (setting [7]), -12%; in test [4] (setting [8]) it was 89% (active); in test [4] (at 50.0 µM), 24.8%. Moreover, the growth inhibition in test [5] (setting [7]) was -4%; in test [5] (setting [8]), 94% (active); in test [5] (at 50.0 µM), 45%; in test [6] (setting [7]), 8%; in test [6] (setting [8]), 95% (active); in test [6] (at 50.0 µM), 64.8%.
